Compound activity (PubChem BioAssay)
The sample as a whole holds a higher share of hits than the screen did.
L3MBTL1 inh: qHTS Assay for the Inhibitors of L3MBTL1; AlphaScreen L3MBTL1–H3K9me1 peptide binding; Potency, µM (series often up to 57.1 µM), actives largely listed as inhibitors; 230,000 compounds, 0.66% hits; AID 485360, 2010; note: nearly all actives have a fitted effect of over 60% in size
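L3MBTL1 50 nM + b-AHA-H3(1-15)K9me1 75 nM, 30 min RT; compound added, 30 min RT; streptavidin donor/Ni-chelate acceptor beads 10 ug/mL each final, 30 min RT dark; AlphaScreen read.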
APE1 inh: qHTS Assay for Inhibitors of the Human Apurinic/apyrimidinic Endonuclease 1 (APE1); DNA repair nuclease/redox regulator APEX1 (Homo sapiens), P27695; recombinant APE1, TAMRA/BHQ-2 abasic DNA cleavage fluorescence; Potency, µM (doses to about 65.8 µM), actives largely listed as inhibitors; 350,000 compounds, 0.35% hits; note: nearly all actives have a fitted effect of over 55% in size
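0.75 nM APE1 + cpd, 15 min RT; start w/ 50 nM TAMRA/BHQ-2 THF-abasic dsDNA; kinetic fluor 525/598 nm ×3 reads @60 s; Δ(read3−read1); normalized to DMSO and NSC13755 control wells.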
TDP1 inh: qHTS Assay for Inhibitors of Tyrosyl-DNA Phosphodiesterase (TDP1); Tyrosyl-DNA phosphodiesterase 1 (Homo sapiens), Q9NUW8; recombinant TDP1, AlphaScreen DNA substrate cleavage; Potency, µM (doses to about 130 µM), hits mostly inhibitors; 350,000 compounds, 0.28% hits; AID 485290, 2010; note: nearly all actives have a fitted effect of over 40% in size
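Recombinant human Tdp1 (E. coli-expressed, 1 nM final) preincubated with compounds 15 min at room temperature, then 5'-biotin/3'-phosphotyrosine-FITC DNA substrate (15 nM final) added for 5 min. AlphaScreen beads (10 ug/ml final) added 10 min; cleavage lowers signal.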
JMJD2E inh: qHTS Assay for Inhibitors of Human Jumonji Domain Containing 2E (JMJD2E). 230,000 compounds, 1.6% hits. Potency, µM (top dose mostly 57.1 µM), actives largely listed as inhibitors. AID 2147, 2009. JMJD2E catalytic domain, FDH-coupled NADH fluorescence (FDH is formaldehyde dehydrogenase); note: nearly all actives have a fitted effect of over 50% in size
RECQ1 inh-1: qHTS Assay for Inhibitors of RecQ-Like Dna Helicase 1 (RECQ1). ATP-dependent DNA helicase Q1 (Homo sapiens), P46063. RECQ1 DNA unwinding, red fluorescence kinetic read. Potency, µM (doses to about 57.3 µM), most hits filed as inhibitors. 240,000 compounds, 0.54% hits; note: nearly all actives have a fitted effect of over 30% in size
Target sequence (P46063 whole entry, looked up): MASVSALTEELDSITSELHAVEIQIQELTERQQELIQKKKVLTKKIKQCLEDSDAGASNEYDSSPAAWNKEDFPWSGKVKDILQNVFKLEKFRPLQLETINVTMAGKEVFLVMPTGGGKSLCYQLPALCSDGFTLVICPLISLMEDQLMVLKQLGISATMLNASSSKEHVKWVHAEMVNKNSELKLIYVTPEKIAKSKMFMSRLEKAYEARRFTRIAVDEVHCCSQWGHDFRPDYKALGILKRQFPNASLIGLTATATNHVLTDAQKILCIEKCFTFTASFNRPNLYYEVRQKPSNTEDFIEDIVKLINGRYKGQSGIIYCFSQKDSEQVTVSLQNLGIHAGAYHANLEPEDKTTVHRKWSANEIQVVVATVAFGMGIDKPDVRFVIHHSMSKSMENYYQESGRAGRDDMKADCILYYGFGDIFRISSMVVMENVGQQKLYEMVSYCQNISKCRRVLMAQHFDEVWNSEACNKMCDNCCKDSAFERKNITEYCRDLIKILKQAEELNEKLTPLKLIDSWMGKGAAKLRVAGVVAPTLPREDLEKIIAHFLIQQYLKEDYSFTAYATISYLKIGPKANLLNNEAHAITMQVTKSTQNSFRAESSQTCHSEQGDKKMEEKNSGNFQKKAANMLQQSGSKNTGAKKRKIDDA
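RECQ1T1 50 nM; forked duplex (20 bp + 30-nt ss tails) 200 nM, ATP 2 mM final; pH 8.0, 2 mM MgCl2, 2.5 ug/ml poly(dI-dC); 15 min compound preincubation; discontinuous kinetic read over 2 h at RT.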
BLM inh-1: qHTS Assay for Inhibitors of Bloom's syndrome helicase (BLM); RecQ-like DNA helicase BLM (Homo sapiens), P54132; recombinant BLM DNA unwinding, fluorescence dequenching; Potency, µM (series often up to 56.1 µM), most hits filed as inhibitors; 350,000 compounds, 0.2% hits; note: nearly all actives have a fitted effect of over 35% in size
BLM inh-2: qHTS Confirmation Assay for Inhibitors of Bloom's syndrome helicase (BLM) | shares compounds with BLM inh-1 | BLM DNA unwinding, fluorescence quenching, biochemical | Potency, µM, actives largely listed as inhibitors | 220 compounds, 40% hits | AID 2585, 2010;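 note: strand separation dequenches TAMRA so unwinding raises red fluorescence; series mostly up to about 69 µM; nearly all actives have a fitted effect of over 45% in size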
RECQ1 inh conf: Confirmation qHTS Assay for Inhibitors of RecQ-Like Dna Helicase 1 (RECQ1); 610 compounds, 28% hits; Potency, µM (highest dose often 229 µM), most hits filed as inhibitors; RECQ1 helicase DNA unwinding, fluorescence; shares compounds with RECQ1 inh-1; AID 2708, 2010; note: nearly all actives have a fitted effect of over 45% in size
ADP FP counter: Counterscreen for RECQ1 Inhibitors: ADP Fluorescence Polarization Displacement Assay; shares compounds with RECQ1 inh-1; ADP fluorescence polarization displacement counterscreen; Potency, µM (titrated, usually from 228 µM), usual class: inhibitors; 530 compounds, 27% hits; note: nearly all actives have a fitted effect of over 45% in size
RECQ1 inh-2: Confirmation qHTS Assay for Inhibitors of RecQ-Like Dna Helicase 1 (RECQ1) - Round 2 Cherry Picks; shares compounds with RECQ1 inh-1; recombinant RECQ1 DNA unwinding, red fluorescence; Potency, µM (top dose mostly 119 µM), actives largely listed as inhibitors; 1,100 compounds, 15% hits; AID 504841, 2011; note: nearly all actives have a fitted effect of over 50% in size
Each line names hits and unclear results; the compound was inactive in the other large screens (follow-up assays come after a bar, where shown). Unless noted, calls come from the whole dose curve; as a rule, active = well fitted curve in the direction sought with a large enough effect; inconclusive = small, poorly fitted or top-dose-only effect, or another doubt; inactive = no such curve, though single readings can be large; an effect the other way counts as inactive or inconclusive.

O=C(N/N=C/c1ccc(F)cc1)c1cc(-c2ccco2)nc2ccccc12	L3MBTL1 inh 3.55µM, APE1 inh 4.47µM, JMJD2E inh inconclusive, RECQ1 inh-1 10µM, BLM inh-1 8.91µM (no result: TDP1 inh) | BLM inh-2 18.2µM | RECQ1 inh conf 39.8µM | ADP FP counter inconclusive
Cc1ccc2sc(NC(=O)c3ccc4c(c3)OCCO4)nc2c1C	none (no result: L3MBTL1 inh, APE1 inh, JMJD2E inh, RECQ1 inh-1)
COCCn1c(=NC(=O)c2ccc(S(=O)(=O)N3CCc4ccccc4C3)cc2)sc2cc(OC)ccc21	JMJD2E inh inconclusive | RECQ1 inh conf inactive | ADP FP counter inactive
O=C(O)c1cccc(-n2cccc2/C=C2/NC(=O)N(c3ccc(Cl)cc3)C2=O)c1	L3MBTL1 inh 0.794µM, APE1 inh 2µM, TDP1 inh 0.0398µM, JMJD2E inh inconclusive, RECQ1 inh-1 31.6µM, BLM inh-1 3.55µM | BLM inh-2 14.5µM | RECQ1 inh conf inconclusive
Oc1ccc(Nc2nc(NCC3CCCO3)c3ccccc3n2)cc1 (stereo not given)	RECQ1 inh-1 14.1µM, BLM inh-1 15.8µM | BLM inh-2 14.5µM | RECQ1 inh conf 25.1µM | ADP FP counter inconclusive | RECQ1 inh-2 39.8µM
Oc1ccc(N2CCN(c3nc(-c4cccs4)nc4ccccc34)CC2)cc1	JMJD2E inh inconclusive, RECQ1 inh-1 inconclusive (no result: L3MBTL1 inh) | RECQ1 inh-2 inconclusive
Cc1cccc(OCC(=O)Nc2c(C(=O)N3CCN(c4ccccc4F)CC3)oc3ccccc23)c1	none (no result: L3MBTL1 inh, APE1 inh, JMJD2E inh, RECQ1 inh-1)
CN(O)/C=C/C(=O)c1ccc(Br)cc1	none
Cc1nc2cc(NC(=O)N3CCN(c4ccccn4)CC3)ccc2o1	JMJD2E inh inconclusive (no result: L3MBTL1 inh)
Cc1ccc(SCc2cc(=O)c3c(=O)n(-c4ccccc4)[nH]c3[nH]2)cc1	APE1 inh inconclusive, JMJD2E inh inconclusive, RECQ1 inh-1 inconclusive, BLM inh-1 15.8µM | BLM inh-2 inactive | RECQ1 inh-2 inactive
COc1ccc(-c2csc3ncnc(Nc4ccc(OC)c(OC)c4)c23)cc1	none (no result: L3MBTL1 inh, APE1 inh, JMJD2E inh, RECQ1 inh-1)
CN(C)c1ccc(/C=C/c2ccc3c4ccccc4ccc3[n+]2-c2ccccc2)cc1	L3MBTL1 inh inconclusive, JMJD2E inh inconclusive, RECQ1 inh-1 20µM, BLM inh-1 inconclusive | BLM inh-2 68µM | RECQ1 inh conf 22.4µM
Cc1nc2c(ccc3nc(NC(=O)c4ccc5c(c4)OCCO5)sc32)s1	JMJD2E inh inconclusive, RECQ1 inh-1 20µM (no result: TDP1 inh) | BLM inh-2 30.4µM | ADP FP counter inactive | RECQ1 inh-2 44.7µM
CCc1ccc2c(CC(=O)NNC(=O)c3ccncc3)coc2c1	none (no result: JMJD2E inh, RECQ1 inh-1, BLM inh-1)
O=C(CSc1nc2scc(-c3ccco3)c2c(=O)n1-c1ccccc1)NCC1CCCO1 (stereo not given)	L3MBTL1 inh inconclusive, APE1 inh inconclusive, RECQ1 inh-1 inconclusive, BLM inh-1 14.1µM | BLM inh-2 inconclusive | RECQ1 inh-2 inconclusive
